PubChem BioAssay (EPA / NIEHS)
Inconclusive results are not listed. Activity calls are given as the source filed them. How the source made its calls, unless noted: active means hit-call score of the fitted dose curve at least 0.9, where 1 is the maximum; inactive means score below 0.9.

Experiments:
[1] = molecular target: Retinoic acid receptor RXR-alpha (Homo sapiens) (UniProt P19793); experiment: ATG_RXRa_TRANS: Attagene TRANS-FACTORIAL HepG2 Assay for human Retinoid X Receptor alpha (RXRa) (AID 2283012; active means hit-call score of the fitted dose curve at least 0.9, where 1 is the maximum)
Procedure, shortened: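 HepG2 cells transiently transfected with multiplexed GAL4-UAS reporter units and chimeric NR-GAL4 fusions, dosed 24 h. Reporter mRNA measured by RT-PCR, FAM labelling, HpaI digestion and capillary electrophoresis; gain-of-signal fitted relative to DMSO baseline.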

[2] = molecular target: human Retinoid X Receptor beta (RXRb), RXRB (gene 6257) (UniProt P28702); experiment: ATG_RXRb_TRANS: Attagene TRANS-FACTORIAL HepG2 Assay for human Retinoid X Receptor beta (RXRb) (AID 2283013; active means hit-call score of the fitted dose curve at least 0.9, where 1 is the maximum)
Procedure, shortened: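 HepG2 cells transiently transfected with multiplexed reporter units driven by GAL4-UAS and exogenous chimeric NR-Gal4 proteins; treated 24 h. Reporter mRNA measured by RT-PCR, 6-FAM labelling and capillary electrophoresis; gain-of-signal fitted versus DMSO baseline.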

[3] = read-out: E-selectin (Homo sapiens) (UniProt P16581); experiment: BSK_3C_Eselectin: BioMAP Diversity Plus: 3C Assay for Eselectin Biomarker Activity (AID 2283015); settings: primary human endothelial cells (HUVEC); actives raise or lower the signal
Procedure, shortened: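 E-selectin ELISA readout, fitted bidirectionally relative to DMSO, taken 24 h post-dosing in HUVEC cultures of the 3C system. Overt cytotoxicity tracked with sulforhodamine B staining of parallel wells.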

[4] = read-out: Interleukin-1 alpha (IL1a), IL1A (gene 3552); experiment: BSK_BE3C_IL1a: BioMAP Diversity Plus: BE3C Assay for Interleukin-1 alpha (IL1a) Biomarker Activity (AID 2283016); settings: primary human bronchial epithelial cells; actives raise or lower the signal
Procedure, shortened: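 Human primary bronchial epithelial cells (BE3C system) were dosed with compound and IL-1a measured by ELISA 24 h later. Activity was fitted bidirectionally against DMSO baseline; cytotoxicity was tracked in parallel cultures by SRB total-protein staining.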

[5] = read-out: Monocyte Chemoattractant Protein-1 (MCP1), CCL2 (gene 6347); experiment: BSK_3C_MCP1: BioMAP Diversity Plus: 3C Assay for Monocyte Chemoattractant Protein-1 (MCP1) Biomarker Activity (AID 2283017); settings: primary human endothelial cells (HUVEC); actives raise or lower the signal
Procedure, shortened: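 MCP-1 was measured by ELISA 24 h after dosing in primary HUVEC 3C cultures and fitted in both directions relative to DMSO; cytotoxicity was checked by SRB total-protein staining in parallel wells.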

[6] = read-out: Monocyte Chemoattractant Protein-1 (MCP1), CCL2 (gene 6347); experiment: BSK_4H_MCP1: BioMAP Diversity Plus: 4H Assay for Monocyte Chemoattractant Protein-1 (MCP1) Biomarker Activity (AID 2283018); settings: primary human endothelial cells (HUVEC); actives raise or lower the signal
Procedure, shortened: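 Human umbilical vein endothelial cells (4H system) dosed with chemical; MCP-1 measured by ELISA 24 h after dosing. Bidirectional curve fitting against DMSO negative control as baseline; parallel SRB total-protein staining tracks overt cytotoxicity.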

[7] = read-out: Human Leukocyte Antigen - DR isotype (HLADR), HLA-DRA (gene 3122); experiment: BSK_3C_HLADR: BioMAP Diversity Plus: 3C Assay for Human Leukocyte Antigen - DR isotype (HLADR) Biomarker Activity (AID 2283019); settings: primary human endothelial cells (HUVEC); actives raise or lower the signal
Procedure, shortened: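 Bidirectional fitting against DMSO was applied to the HLA-DR ELISA signal from human umbilical vein endothelial cells, 24 h post-dose. Cytotoxicity came from parallel SRB total-protein staining; 3C proliferation was counted by SRB at 48 h.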

[8] = read-out: Interleukin-8 (IL8), CXCL8 (gene 3576); experiment: BSK_3C_IL8: BioMAP Diversity Plus: 3C Assay for Interleukin-8 (IL8) Biomarker Activity (AID 2283020); settings: primary human endothelial cells (HUVEC); actives raise or lower the signal
Procedure, shortened: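 Primary human umbilical vein endothelial cells (3C system) were exposed to test chemical for 24 h, then IL-8 was quantified by ELISA. Responses were fitted bidirectionally against DMSO vehicle as baseline.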

[9] = read-out: Monokine induced gamma interferon (MIG), CXCL9 (gene 4283); experiment: BSK_3C_MIG: BioMAP Diversity Plus: 3C Assay for Monokine induced gamma interferon (MIG) Biomarker Activity (AID 2283021); settings: primary human endothelial cells (HUVEC); actives raise or lower the signal;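 on AC50: MIG protein level measured by immunoassay in the treated endothelial cultures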
Procedure, shortened: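 Primary human umbilical vein endothelial cells in the 3C system were exposed to chemical for 24 h, after which MIG was quantified by ELISA. Activity was fitted bidirectionally against DMSO as negative control and baseline.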

[10] = molecular target: human Vitamin D Receptor (VDR), VDR (gene 7421) (UniProt P11473); experiment: ATG_VDR_TRANS: Attagene TRANS-FACTORIAL HepG2 Assay for human Vitamin D Receptor (VDR) (AID 2283022; active means hit-call score of the fitted dose curve at least 0.9, where 1 is the maximum)
Procedure, shortened: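 Transactivation by an exogenous VDR-Gal4 chimera in transiently transfected HepG2 cells was measured as reporter transcript level 24 hours after chemical treatment. RT-PCR products were analysed by capillary electrophoresis and fitted in the positive direction relative to DMSO.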

[11] = BSK_3C_SRB: Viability Assessment in the BioMAP Diversity Plus: 3C Assay (AID 2283023); settings: primary human endothelial cells (HUVEC);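 further: fitted both ways against DMSO so a hit may be signal rise or drop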
Procedure, shortened: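 Cytotoxicity readout in parallel HUVEC 3C cultures: after 24 h compound exposure, cells fixed with 10% TCA, stained with 0.1% SRB and read at 560 nm. Gain or loss relative to DMSO fitted.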

[12] = read-out: Matrix Metallopeptidase 1 (MMP1), MMP1 (gene 4312); experiment: BSK_BE3C_MMP1: BioMAP Diversity Plus: BE3C Assay for Matrix Metallopeptidase 1 (MMP1) Biomarker Activity (AID 2283024); settings: primary human bronchial epithelial cells; actives raise or lower the signal
Procedure, shortened: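 Primary human bronchial epithelial cells were dosed with test chemicals, and MMP1 levels were measured by ELISA 24 h later. Data were fitted bidirectionally against DMSO as the negative control and activity baseline.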

[13] = BSK_3C_Vis: BioMAP Diversity Plus: 3C Assay for Morphology Visualization (AID 2283025); settings: primary human endothelial cells (HUVEC);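 further: fitted both ways so gain or loss versus DMSO counts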
Procedure, shortened: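 Human umbilical vein endothelial cells in the 3C system were imaged by light microscopy 24 h after chemical dosing to record cell morphology. Activity was fitted bidirectionally against DMSO as negative control and baseline; the endpoint serves as a background control.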

[14] = read-out: Pselectin, SELP (gene 6403); experiment: BSK_4H_Pselectin: BioMAP Diversity Plus: 4H Assay for Pselectin Biomarker Activity (AID 2283026); settings: primary human endothelial cells (HUVEC); actives raise or lower the signal
Procedure, shortened: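 Primary human umbilical vein endothelial cells were exposed to test chemical for 24 h, then cell-surface P-selectin was quantified by ELISA. Activity was fitted bidirectionally against DMSO as negative control and baseline.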

[15] = BSK_4H_SRB: Viability Assessment in the BioMAP Diversity Plus: 4H Assay (AID 2283027); settings: primary human endothelial cells (HUVEC);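 further: cells exposed to compound for 24 h before staining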;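 on AC50: curves fitted both ways versus DMSO so AC50 may be loss or gain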
Procedure, shortened: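 Human umbilical vein endothelial cells were dosed with chemical and, after 24 h, fixed with 10% TCA, stained with 0.1% sulforhodamine B, and read at 560 nm to give total protein as a cytotoxicity measure. Bidirectional fitting relative to DMSO control.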

[16] = read-out: Thrombomodulin, THBD (gene 7056); experiment: BSK_3C_Thrombomodulin: BioMAP Diversity Plus: 3C Assay for Thrombomodulin Biomarker Activity (AID 2283029); settings: primary human endothelial cells (HUVEC); actives raise or lower the signal
Procedure, shortened: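 Primary human umbilical vein endothelial cells (3C system) were exposed to chemical for 24 h, then thrombomodulin levels were measured by ELISA. Activity was fitted bidirectionally against the DMSO negative control as baseline.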

[17] = read-out: Urokinase-type plasminogen activator receptor (uPAR), PLAUR (gene 5329); experiment: BSK_4H_uPAR: BioMAP Diversity Plus: 4H Assay for Urokinase-type plasminogen activator receptor (uPAR) Biomarker Activity (AID 2283030); settings: primary human endothelial cells (HUVEC); actives raise or lower the signal
Procedure, shortened: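 uPAR level read by ELISA on HUVEC cultures (BioMAP 4H) 24 h post-dosing, analyzed for gain or loss relative to DMSO. Parallel SRB staining assessed overt cytotoxicity.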

[18] = read-out: Vascular endothelial growth factor receptor 2 (Homo sapiens) (UniProt P35968); experiment: BSK_4H_VEGFRII: BioMAP Diversity Plus: 4H Assay for Vascular endothelial growth factor receptor 2 (VEGFR2) Biomarker Activity (AID 2283031); settings: primary human endothelial cells (HUVEC); actives raise or lower the signal;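 on AC50: cell-surface VEGFR2 protein level quantified by ELISA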
Procedure, shortened: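 Measured by ELISA after 24 h of compound treatment: VEGFR2 on primary human umbilical vein endothelial cells, fitted in both directions relative to DMSO. Parallel cultures received SRB staining (560 nm) for overt cytotoxicity.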

[19] = BSK_BE3C_SRB: Viability Assessment in the BioMAP Diversity Plus: BE3C Assay (AID 2283028); settings: primary human bronchial epithelial cells
Procedure, shortened: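 Cytotoxicity read-out: SRB (0.1%) staining of TCA-fixed (10%) human lung bronchial epithelial cells, absorbance 560 nm, 24 h post-dosing. Curves fitted both directions relative to DMSO.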

[20] = molecular target: human RAR-related Orphan Receptor beta (RORb), RORB (gene 6096) (UniProt Q92753); experiment: ATG_RORb_TRANS: Attagene TRANS-FACTORIAL HepG2 Assay for human RAR-related Orphan Receptor beta (RORb) (AID 2283010; active means hit-call score of the fitted dose curve at least 0.9, where 1 is the maximum)
Procedure, shortened: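 HepG2 cells were transiently transfected with multiplexed GAL4-UAS reporter units expressing chimeric nuclear receptor–GAL4 proteins, then dosed for 24 h. Reporter mRNA was quantified by RT-PCR with fluorescent labelling and capillary electrophoresis; gain of signal was fitted relative to DMSO.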

Measured: AC50

Sequence of Retinoic acid receptor RXR-alpha (Homo sapiens) (P19793 whole entry, looked up, the tested form may be a part): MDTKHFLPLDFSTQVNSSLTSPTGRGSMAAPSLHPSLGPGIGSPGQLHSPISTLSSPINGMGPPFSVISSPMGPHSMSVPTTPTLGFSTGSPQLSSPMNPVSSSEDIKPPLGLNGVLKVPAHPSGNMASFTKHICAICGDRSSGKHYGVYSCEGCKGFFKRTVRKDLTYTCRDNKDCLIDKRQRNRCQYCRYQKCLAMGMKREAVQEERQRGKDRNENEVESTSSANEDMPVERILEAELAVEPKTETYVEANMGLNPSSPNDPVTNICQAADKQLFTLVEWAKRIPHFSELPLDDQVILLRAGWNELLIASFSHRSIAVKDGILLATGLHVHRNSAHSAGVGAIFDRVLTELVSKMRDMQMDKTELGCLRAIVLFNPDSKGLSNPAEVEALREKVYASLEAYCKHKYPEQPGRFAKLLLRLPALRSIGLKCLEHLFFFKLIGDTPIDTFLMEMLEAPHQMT
Sequence of human Vitamin D Receptor (VDR), VDR (gene 7421) (P11473 whole entry, looked up, the tested form may be a part): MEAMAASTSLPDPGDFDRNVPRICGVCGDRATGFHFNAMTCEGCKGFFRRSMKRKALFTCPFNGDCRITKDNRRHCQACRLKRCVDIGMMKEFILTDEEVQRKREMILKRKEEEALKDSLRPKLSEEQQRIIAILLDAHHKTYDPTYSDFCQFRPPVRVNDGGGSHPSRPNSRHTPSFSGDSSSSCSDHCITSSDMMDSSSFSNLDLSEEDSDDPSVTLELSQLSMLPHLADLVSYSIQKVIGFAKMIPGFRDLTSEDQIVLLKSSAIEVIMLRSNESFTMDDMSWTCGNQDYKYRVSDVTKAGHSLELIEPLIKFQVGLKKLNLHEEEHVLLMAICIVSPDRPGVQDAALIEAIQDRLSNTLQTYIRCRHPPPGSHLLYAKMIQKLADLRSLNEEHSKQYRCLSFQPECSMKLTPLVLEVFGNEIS
Sequence of human Retinoid X Receptor beta (RXRb), RXRB (gene 6257) (P28702 whole entry, looked up, the tested form may be a part): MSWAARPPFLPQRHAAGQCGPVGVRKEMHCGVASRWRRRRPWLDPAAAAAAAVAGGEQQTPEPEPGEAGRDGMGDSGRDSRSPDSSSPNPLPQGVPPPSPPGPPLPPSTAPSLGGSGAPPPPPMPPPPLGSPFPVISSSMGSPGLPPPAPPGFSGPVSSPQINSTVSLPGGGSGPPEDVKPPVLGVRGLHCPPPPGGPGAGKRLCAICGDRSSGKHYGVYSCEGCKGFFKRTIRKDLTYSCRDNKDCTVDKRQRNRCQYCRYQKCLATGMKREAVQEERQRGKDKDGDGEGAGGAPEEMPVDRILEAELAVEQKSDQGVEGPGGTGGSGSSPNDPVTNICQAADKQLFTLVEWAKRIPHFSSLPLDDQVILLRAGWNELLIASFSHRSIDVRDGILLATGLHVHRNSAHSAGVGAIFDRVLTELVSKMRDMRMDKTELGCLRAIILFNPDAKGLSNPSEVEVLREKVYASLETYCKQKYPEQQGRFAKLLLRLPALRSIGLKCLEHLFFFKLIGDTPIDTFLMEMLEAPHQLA
Sequence of E-selectin (Homo sapiens) (P16581 whole entry, looked up): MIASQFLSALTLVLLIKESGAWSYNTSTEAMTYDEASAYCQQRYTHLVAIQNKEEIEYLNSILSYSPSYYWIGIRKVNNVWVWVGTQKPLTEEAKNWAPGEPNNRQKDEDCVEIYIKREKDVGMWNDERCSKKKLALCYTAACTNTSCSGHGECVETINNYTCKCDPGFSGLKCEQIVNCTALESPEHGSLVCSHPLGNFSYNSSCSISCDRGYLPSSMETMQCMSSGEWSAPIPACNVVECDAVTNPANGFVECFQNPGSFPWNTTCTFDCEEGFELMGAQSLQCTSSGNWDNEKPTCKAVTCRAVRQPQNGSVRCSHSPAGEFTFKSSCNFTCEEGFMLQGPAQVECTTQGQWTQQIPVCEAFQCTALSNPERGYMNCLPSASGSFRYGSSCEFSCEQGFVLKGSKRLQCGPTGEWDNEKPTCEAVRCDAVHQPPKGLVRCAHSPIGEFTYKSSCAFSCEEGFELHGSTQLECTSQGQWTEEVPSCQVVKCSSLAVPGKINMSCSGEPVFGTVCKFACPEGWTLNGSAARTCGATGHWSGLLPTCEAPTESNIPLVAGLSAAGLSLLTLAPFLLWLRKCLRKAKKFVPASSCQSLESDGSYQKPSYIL
Sequence of human RAR-related Orphan Receptor beta (RORb), RORB (gene 6096) (Q92753 whole entry, looked up, the tested form may be a part): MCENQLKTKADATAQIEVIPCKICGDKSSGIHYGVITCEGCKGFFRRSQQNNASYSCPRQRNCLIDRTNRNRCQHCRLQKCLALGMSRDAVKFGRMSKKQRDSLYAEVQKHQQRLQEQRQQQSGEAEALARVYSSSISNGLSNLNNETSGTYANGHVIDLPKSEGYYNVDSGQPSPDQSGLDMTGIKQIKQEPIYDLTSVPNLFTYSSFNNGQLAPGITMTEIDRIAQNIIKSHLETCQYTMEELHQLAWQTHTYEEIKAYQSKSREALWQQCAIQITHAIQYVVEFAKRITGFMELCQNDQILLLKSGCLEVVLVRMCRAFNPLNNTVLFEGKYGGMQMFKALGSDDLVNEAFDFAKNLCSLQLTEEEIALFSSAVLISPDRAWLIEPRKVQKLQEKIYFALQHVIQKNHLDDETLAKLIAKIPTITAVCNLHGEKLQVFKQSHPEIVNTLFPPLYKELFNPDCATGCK

C1CCC(SSC2CCCCC2)CC1
active: [7] 20 µM
not listed: [19] | [20]
inactive: all other assays above

Cc1oc(-c2ccccc2)nc1CCOc1cccc2c1ccn2CCC(=O)O
active: [1] 44.9 µM | [2] 8.2 µM
not listed: [20]
inactive: all other assays above

CCCc1cc(=O)[nH]c(=S)[nH]1
not listed: [1] | [10] | [19]
inactive: all other assays above

Oc1ccc2c(c1)OC[C@@H](N1CCC(O)(c3ccc(F)cc3)CC1)[C@H]2O
not listed: [10] | [19] | [20]
inactive: all other assays above

COCCOC[C@H](CC1(C(=O)NC2CCC(C(=O)O)CC2)CCCC1)C(=O)Oc1ccc2c(c1)CCC2 (some centres undefined)
not listed: [2] | [20]
inactive: all other assays above

Cc1ccc(N(C)C)cc1
not listed: [20]
inactive: all other assays above

CCCCCCOCCO
not listed: [19] | [20]
inactive: all other assays above

CNCc1cc(F)ccc1Oc1ccc(Cl)c(Cl)c1
active: [3] 4.88 µM | [5] 20 µM | [6] 11.6 µM | [7] 32.4 µM | [8] 20 µM | [11] 27.6 µM | [14] 26 µM | [15] 26.1 µM | [17] 26.9 µM
not listed: [20]
inactive: all other assays above

Cc1nc(C)nc(N2C[C@@H](C)N(c3ccnc([C@@H](C)O)n3)[C@@H](C)C2)n1
not listed: [2] | [20]
inactive: all other assays above

Cc1cccc(C)c1O
not listed: [20]
inactive: all other assays above

CCCCCCCCCCCCCO
active: [2] 58.9 µM | [3] 37.8 µM | [5] 39 µM | [6] 37.6 µM | [7] 35.8 µM | [8] 37 µM | [9] 37.4 µM | [11] 32.1 µM | [12] 20.6 µM | [13] 38.6 µM | [14] 35.1 µM | [15] 31.8 µM | [17] 38.9 µM | [18] 30.6 µM
inactive: [1] | [4] | [10] | [19] | [16]

CCCCCC(=O)O
not listed: [20]
inactive: all other assays above

COc1cc(S(=O)(=O)O)c(C)cc1N=Nc1c(O)ccc2cc(S(=O)(=O)O)ccc12
not listed: [2] | [20]
inactive: all other assays above

CC1=C(/C=C/C(C)=C/C=C/C(C)=C/CO)C(C)(C)CCC1
active: [1] 1.87 µM | [2] 0.474 µM | [3] 19.3 µM | [7] 25.3 µM
not listed: [20]
inactive: all other assays above

CC(=O)C(C)=CC1C(C)=CCCC1(C)C (centres undefined)
active: [2] 27.9 µM
not listed: [10] | [19] | [20]
inactive: all other assays above
